Results reported in PubChem BioAssay (NCATS).
Where “and” joins values, the source holds several entries; their conditions need not be identical. Identical values can stand only once. Results filed as inconclusive are left out. A call without a number means that no potency is given here. A structure can be active in one record and inactive in another. Calls of active or inactive are those of the source. The call rests on the fitted dose curve; in most records, active means well fitted inhibition curve with a large enough effect; inconclusive means small, poorly fitted or top-dose-only effect; inactive means flat fitted curve, though single readings scatter.

What follows are compounds tested against Phospholipid hydroperoxide glutathione peroxidase GPX4 (Homo sapiens) (UniProt P36969) (assay: Primary qHTS Assay for Inhibitors of Recombinant Selenoprotein Glutathione Peroxidase 4 (GPX4) (AID 1845192; further: nearly all actives have a fitted effect of over 65% in size)). Settings: recombinant GPX4, GR-coupled NADPH fluorescence, 15 min; series mostly up to 50 µM.
Phospholipid hydroperoxide glutathione peroxidase GPX4 (Homo sapiens), sequence (P36969 whole entry, looked up): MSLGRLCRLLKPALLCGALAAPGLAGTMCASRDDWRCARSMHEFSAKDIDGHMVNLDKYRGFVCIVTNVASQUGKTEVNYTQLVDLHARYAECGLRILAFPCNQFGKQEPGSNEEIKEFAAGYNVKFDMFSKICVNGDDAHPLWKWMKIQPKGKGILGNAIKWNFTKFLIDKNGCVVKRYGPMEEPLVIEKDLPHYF
Outline: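 GR-coupled readout: 100 nM GR, 1 mM GSH, 0.5 mM NADPH; NADPH fluorescence (ex 340/em 450 nm) read at t=0 and after 15 min RT. GPX4 200 nM, preincubated 30 min with compound; substrate 0.5 mM CHP.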
Potency means the concentration at half of the fitted maximal effect.

Row | Compound | Potency | outcome
1 | CC(=O)N[C@H]1CSSC[C@@H](C(N)=O)NC(=O)[C@H](C(C)C)NC(=O)[C@H](C)NC(=O)[C@H](Cc2cnc[nH]2)NC1=O | inactive | –
2 | O=C1S/C(=C\c2ccc(OCc3cccc(B(O)O)c3)cc2)C(=O)N1Cc1ccc(F)cc1 | inactive | –
3 | O=c1ncccn1[C@@H]1O[C@H](CO)[C@@H](O)[C@H]1O | inactive | –
4 | CC(C)OC(=O)[C@H](C)N[P@](=O)(OC[C@H]1O[C@@H](n2ccc(=O)[nH]c2=O)[C@](C)(F)[C@@H]1O)Oc1ccccc1 | inactive | –
5 | Cc1nc(C)c(CN2CCN(C(c3ccc(F)cc3)c3ccc(F)cc3)CC2)nc1C | inactive | –
6 | C=C1/C(=C/C=C2\CCCC3(C)[C@@H]([C@H](C)/C=C/C=C/C(O)(CC)CC)CC[C@@H]23)C[C@@H](O)C[C@@H]1O (some centres not stated) | inactive and 15.8 µM (active) | –
7 | Nc1cccc2c1CN([C@H]1CCC(=O)NC1=O)C2=O | inactive | –
8 | C[C@H]1CN(C2COC2)CCN1c1ccc(Nc2cc(-c3ccnc(N4CCn5c(cc6c5CC(C)(C)C6)C4=O)c3CO)cn(C)c2=O)nc1 | inactive | –
9 | CN(CCOc1ccc(-c2ccc3c(c2)OCO3)cc1C(C)(C)C)CC(=O)O | inactive | –
10 | C=CC(=O)N1C[C@H](Nc2ncnc3[nH]ccc23)CC[C@@H]1C | inactive | –
11 | COc1cc(-c2cn(C)c(=O)c3cnccc23)cc(OC)c1CN(C)C | inactive | –
12 | CC(C)(CO)n1cc(C(=O)c2cncc(NC(=O)Cc3ccc(Cl)cn3)c2)c2cnc(N)nc21 | inactive | –
13 | CCn1c(=O)c2c(nc(/C=C/c3ccc(OC)c(OC)c3)n2C)n(CC)c1=O | inactive | –
14 | CCC(=O)OCC(=O)C1(OC(=O)CC)C(C)CC2C3CCC4=CC(=O)C=CC4(C)C3(F)C(O)CC21C (configuration not stated) | inactive | –
15 | O=C(Cc1ccccc1)Nc1nnc(CCSCCc2nnc(NC(=O)Cc3ccccc3)s2)s1 | inactive | –
16 | Cc1[nH]nc2ncc(C(=O)N3CCC[C@H]3c3ccc(Cl)cc3)cc12 | inactive | –
17 | NS(=O)(=O)Oc1ccc2c3c(c(=O)oc2c1)CCCCC3 | 18 µM (active) | –
18 | Fc1ccc(-c2csc3ncnc(NCc4ccc5c(c4)OCO5)c23)cc1 | inactive | –
19 | CC(=O)N1CCC(Nc2cc(C(=O)NC[C@H](O)CN3CCc4ccccc4C3)ncn2)CC1 | inactive | –

Row | Compound | Potency | outcome
20 | Nc1cc(COc2c(Cl)cc(C[C@H](N)C(=O)O)cc2Cl)c2oc(-c3ccccc3)nc2c1 | inactive | –
21 | C=CC(=O)N1CC(N2CCN(C(=O)CNc3cc(C4(C)CC4)c(Cl)cc3O)CC2)C1 | inactive | –
22 | COc1ccc(S(=O)(=O)NCc2ccc(C(=O)NCCc3ccc(Cl)cn3)cc2)cc1 | inactive | –
23 | CCOCOC[C@H](C[C@H](C)C(=O)NO)NC(=O)c1ccc(Oc2ccccc2)cc1 | inactive | –
24 | CN(C(=O)CNC(=O)/C=C/c1cccc(Cl)c1)C1CCS(=O)(=O)CC1 | inactive | –
25 | OCCOc1ccc(/C(=C(/CCCl)c2ccccc2)c2ccccc2)cc1 | inactive | –
26 | CNS(=O)(=O)Nc1nccc(Cc2c(C)c3ccc(Oc4ncccn4)cc3oc2=O)c1F | inactive | –
27 | CN(C)C(N)=NC(=N)N | – | inactive [setting not given]
28 | C=CC(=O)Nc1cc(N2CCN(CC)CC2)ccc1Nc1cc(N(C)C(=O)Nc2c(Cl)c(OC)cc(OC)c2Cl)ncn1 | inactive | –
29 | CC(C)Oc1ccc(-c2nn([C@@H](C)c3oc4ccc(F)cc4c(=O)c3-c3cccc(F)c3)c3ncnc(N)c23)cc1F | inactive | –
30 | Ac-PHSCN-NH2 | inactive | –
31 | CS(=O)(=O)c1ccc([C@@H](CC2CCCC2)C(=O)Nc2nccs2)cc1 | inactive | –
32 | CCS(=O)(=O)N1CCC(C(C)n2c(C)c(C(=O)NCc3c(OC)cc(C)[nH]c3=O)c3ccccc32)CC1 (configuration not stated) | inactive | –
33 | CCOc1ccc(-n2c([C@@H](C)N(Cc3cccnc3)C(=O)Cc3ccc(F)c(C(F)(F)F)c3)nc3ncccc3c2=O)cc1 | inactive | –
34 | COc1cc(-c2cn(C)c(=O)c3cnccc23)c(OC)cc1CN(C)C | inactive | –
35 | COC(=O)C1=C(C)NC(c2ncc(F)cc2F)=N[C@@H]1c1ccc(F)cc1Cl | inactive | –
36 | CC(=O)[C@]1(N)Cc2c(O)c3c(c(O)c2[C@@H](O[C@H]2C[C@H](O)[C@H](O)CO2)C1)C(=O)c1ccccc1C3=O | inactive | –
37 | Nc1ncc(C(=O)NC2CN(C(=O)C3CC3)C2)c2ccc(-c3cccc(F)c3)nc12 | inactive | –
